For assay [1], the target named is Cellular tumor antigen p53 (Homo sapiens) (UniProt P04637). The experiment in a line: Primary qHTS for small molecule compounds that upregulate eGFP-tagged delta133p53alpha (in N-terminal) cells. (AID 2060322). Also: nearly all actives have a fitted effect of over 75% in size.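 As to activation: series mostly up to about 56 µM; 0% = DMSO vehicle and 100% = reference activator.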 Conditions: NCI-H358 eGFP-delta133p53alpha fluorescence, 24 h; activation: hits give high values. In outline: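 NCI-H358 cells pre-induced 24 h with 10 ng/ml doxycycline to express N-terminal eGFP-delta133p53alpha, then dosed 24 h at 37C without doxycycline; fixed, Hoechst-stained, GFP intensity by laser scanning cytometry, normalized to DMSO (0%) and 57.5 uM 5-azacytidine (100%).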
Chain of Cellular tumor antigen p53 (Homo sapiens) (P04637 whole entry, looked up): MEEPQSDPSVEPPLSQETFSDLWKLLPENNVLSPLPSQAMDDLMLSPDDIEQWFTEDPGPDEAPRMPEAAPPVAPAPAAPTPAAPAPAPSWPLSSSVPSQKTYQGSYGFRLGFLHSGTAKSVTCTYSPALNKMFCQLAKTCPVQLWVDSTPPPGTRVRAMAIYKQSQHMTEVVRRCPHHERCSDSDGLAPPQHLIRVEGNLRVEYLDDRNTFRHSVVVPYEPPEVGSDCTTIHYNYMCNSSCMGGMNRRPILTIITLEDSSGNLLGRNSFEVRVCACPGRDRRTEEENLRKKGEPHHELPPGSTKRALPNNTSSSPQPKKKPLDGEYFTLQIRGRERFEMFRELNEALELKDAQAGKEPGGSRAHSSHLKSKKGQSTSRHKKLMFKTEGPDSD

The nature of assay [2]: BET inhibitor-based combinations targeting novel dependencies in MECOM-rearranged (r) AML: SET-2 cell line (AID 2202231). Also: nearly all actives have a fitted effect of over 35% in size.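 As to viability: plate controls were DMSO treated cells for no effect and wells without cells for full effect.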 The note with it: SET-2 AML cells viability, CellTiter-Glo luminescence, 48 h; viability: hits give low values, concentration not given here. The method in brief: (§1)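 Each compound was tested at eleven concentrations on cells seeded at 500/well. After two days' incubation, ATP-based luminescence reported viability; responses relative to DMSO and blank wells yielded AUC and cell-line-centred Z-AUC.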
Background: ATP-based viability assays read luminescence as a measure of living cells.

Assay [3] in a line: BET inhibitor-based combinations targeting novel dependencies in MECOM-rearranged (r) AML: OCI-AML3 cell line (AID 2202232). Also: nearly all actives have a fitted effect of over 35% in size.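 As to viability (% of control): series mostly up to about 46 µM; plate controls were DMSO vehicle wells for no effect and wells without cells for full effect.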 Conditions: Potency: OCI-AML3 viability. In outline: as §1
Assay [4] in a line: BET inhibitor-based combinations targeting novel dependencies in MECOM-rearranged (r) AML: MV-4-11 cell line (AID 2202233). Also: nearly all actives have a fitted effect of over 45% in size.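 As to viability, % of control: plate controls were DMSO for no effect and blank wells for full effect.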 The method in brief: (§2)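 First, 500 cells per well were seeded; next, drugs were pinned as 11-point doses; then plates sat 48 hr in the incubator; finally CellTiter-Glo was added and luminescence read, with AUC and Z-AUC computed.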
Assay [5] in a line: BET inhibitor-based combinations targeting novel dependencies in MECOM-rearranged (r) AML: HNT-34 cell line (AID 2202234). Also: nearly all actives have a fitted effect of over 35% in size.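 As to viability (% of control): plate controls were vehicle wells for no effect and cell-free wells for full effect.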 The method in brief:
as §2

Assay [6] is described as follows: BET inhibitor-based combinations targeting novel dependencies in MECOM-rearranged (r) AML: AML-191 cell line (AID 2202236; also: nearly all actives have a fitted effect of over 35% in size;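 as to viability (% of control): plate controls were vehicle wells for no effect and wells without cells for full effect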). The method in brief:
as §1

The nature of assay [7]: BET inhibitor-based combinations targeting novel dependencies in MECOM-rearranged (r) AML: AML-194 cell line (AID 2202237; also: nearly all actives have a fitted effect of over 40% in size;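 as to viability (% of control): plate controls were vehicle wells for no effect and wells without cells for full effect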). The method in brief: as §1
A short description of assay [8]: BET inhibitor-based combinations targeting novel dependencies in MECOM-rearranged (r) AML: UCSD-AML1 cell line (AID 2202235). Also: nearly all actives have a fitted effect of over 40% in size.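 As to viability (% of control): series mostly up to about 46 µM; plate controls were DMSO vehicle wells for no effect and blank wells for full effect.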 The method in brief:
as §2

Values joined by “and” are separate entries in the source; they are usually repeats but may differ in a detail not shown here. Identical values can stand only once. Inconclusive results are not listed. Unmarked numbers belong to inactive results. Active and inactive are the calls of the source. Calls follow the shape of the dose curve; as a rule, active = well fitted curve in the direction sought with a large enough effect; inconclusive = small, poorly fitted or top-dose-only effect, or another doubt; inactive = no such curve, though single readings can be large; an effect the other way counts as inactive or inconclusive.
Potency is read from the fitted curve at half-maximal effect.

In the case of `COC(=O)C1=C(C)NC(C)=C(C(=O)OCCCN2CCC(c3ccccc3)(c3ccccc3)CC2)C1c1cccc([N+](=O)[O-])c1` (stereo not drawn), in assay [1], the activation is 2.93%. Further, the Potency in assay [2] is 18.6 µM (active); in assay [3] it was 29.5 µM (active); in assay [4], 10.5 µM (active); in assay [5] it was 18.6 µM (active); in assay [6], 26.3 µM (active); in assay [7] it was 20.9 µM (active).
As for `Cc1cc(OCCCS(C)(=O)=O)cc(C)c1-c1cccc(COc2ccc3c(c2)OC[C@H]3CC(=O)O)c1`, in assay [1], the activation is 5.3%. In assay [2], the viability is 98.7%. Also, the Potency entry in assay [3], in assay [4], in assay [5], in assay [6] and in assay [7] was “inactive” each time.
As for `CC(C)(Cc1ccc2ccccc2c1)NC[C@@H](O)COc1cccc(Cl)c1C#N`, the activation in assay [1] is 19.8%. The Potency is 18.6 µM (active) in assay [2]; 16.6 µM (active) in assay [3]; 16.6 µM (active) in assay [4]; 16.6 µM (active) in assay [5]; 10.5 µM (active) in assay [6]; 10.5 µM (active) in assay [7].
For `Cc1cc2nc3c(=O)[nH]c(=O)nc-3n(CC(O)C(O)C(O)CO)c2cc1C` (stereo not drawn), the activation in assay [1] was -37.4%. For the same molecule, the viability in assay [2] is 106%. The Potency result in assay [3], in assay [4], in assay [5], in assay [8] and in assay [7] was “inactive” in each case.
On to `CC1CNc2c(cccc2S(=O)(=O)N[C@@H](CCCN=C(N)N)C(=O)N2CC[C@@H](C)C[C@@H]2C(=O)O)C1` (stereo partly drawn), for which the activation in assay [1] is 8.55%. In assay [2], the viability is 116%. For the same molecule, the Potency result in assay [3], in assay [4], in assay [5], in assay [8], in assay [6] and in assay [7] was “inactive” throughout.
In the case of `COc1ccc(CCN(C)CCCOc2ccc(S(=O)(=O)c3[nH]c4ccccc4c3C(C)C)cc2)cc1OC`, the activation in assay [1] is -2.61%. The Potency in assay [2] is 26.3 µM (active); in assay [3], 16.6 µM (active); in assay [4], 11.8 µM (active); in assay [5], 18.6 µM (active); in assay [8] it was 14.8 µM (active); in assay [7] it was 14.8 µM (active).
In the case of `CCCN[C@H]1CCc2nc(N)sc2C1`, the activation in assay [1] was 9.21% and 7.7%. In addition, in assay [2], the viability was 116%. Besides, the Potency result in assay [3], in assay [5], in assay [6] and in assay [7] was “inactive” throughout. Moreover, the Potency in assay [4] is 0.934 µM (active).
On to `CC(C)(Sc1cc(C(C)(C)C)c(O)c(C(C)(C)C)c1)Sc1cc(C(C)(C)C)c(O)c(C(C)(C)C)c1`, for which the activation in assay [1] was 5.08% and 14.9%. Moreover, the viability in assay [2] was 103%. Besides, the Potency result in assay [3], in assay [4], in assay [5] and in assay [8] was “inactive” throughout. Besides, in assay [7], the Potency is 13.2 µM (active).
Regarding `COc1cccc(OC)c1-c1cc(C(=O)NC2(C(=O)O)C3CC4CC(C3)CC2C4)nn1-c1ccnc2cc(Cl)ccc12` (stereo not drawn), the activation in assay [1] is -14.3%. The viability in assay [2] was 114%. The Potency result in assay [3], in assay [4], in assay [5], in assay [8], in assay [6] and in assay [7] was “inactive” in each case.
Turning to `CC(C)(C#N)c1cc(Cn2cncn2)cc(C(C)(C)C#N)c1`, the activation in assay [1] is 2.42%. Moreover, the viability in assay [2] is 107%. The Potency result in assay [3], in assay [4], in assay [5], in assay [8], in assay [6] and in assay [7] was “inactive” throughout.
With `NS(=O)(=O)c1cc2c(cc1Cl)NC(C(Cl)Cl)NS2(=O)=O` (stereo not drawn), in assay [1], the activation is -14.1% and -9.47%. Further, in assay [2], the viability was 112%. The Potency in assay [3] was 16.6 µM (active). The Potency entry in assay [4], in assay [5], in assay [8] and in assay [7] was “inactive” in each case.
Consider `CCN1CCN(CC(=O)Nc2ccc(-c3cccc4c(=O)cc(N5CCOCC5)oc34)c3sc4ccccc4c23)CC1`, for which, in assay [1], the activation is -18.4%. In addition, the Potency in assay [2] was 8.11 µM (active); in assay [3] it was 2.57 µM (active); in assay [4], 1.44 µM (active); in assay [5], 5.74 µM (active); in assay [6], 5.74 µM (active); in assay [7], 3.23 µM (active).
On to `C=CC(=O)Nc1cc2c(Nc3ccc(F)c(Cl)c3)ncnc2cc1OCCCN1CCOCC1`, for which the Potency in assay [1] was 4.9 µM (active); in assay [2] it was 14.8 µM (active); in assay [3], 4.68 µM (active); in assay [4], 1.32 µM (active); in assay [5] it was 2.63 µM (active); in assay [8], 4.68 µM (active). For the same molecule, the Potency in assay [7] is 11.8 µM (active).
For `O=C1CCCC(=O)C1C(=O)c1ccc(C(F)(F)F)cc1[N+](=O)[O-]`, the activation in assay [1] is 24.5%. Further, the viability in assay [2] is 111%. Also, the Potency entry in assay [3], in assay [4], in assay [5], in assay [8], in assay [6] and in assay [7] was “inactive” in each case.
Turning to `Nc1ccn(C[C@@H](CO)OCP(=O)(O)O)c(=O)n1`, in assay [1], the activation is -2.13%. For the same molecule, the viability in assay [2] was 113%. The viability (% of control) in assay [3] is 113% [at 8.46 µM]; in assay [5], 82.3% [at 8.46 µM]; in assay [8] it was 104% [at 8.46 µM]; in assay [6] it was 91.5% [at 8.46 µM]; in assay [7], 105% [at 8.46 µM]. The viability, % of control in assay [4] was 126% [at 8.46 µM].
Turning to `N[C@@]1(C(=O)O)CS(=O)(=O)[C@H]2[C@H](C(=O)O)[C@H]21`, the activation in assay [1] was -21.5%. The viability in assay [2] was 114%. In addition, the Potency entry in assay [3], in assay [4], in assay [5], in assay [8] and in assay [7] was “inactive” each time.
For `CCCCCCCCc1ccc(CCC(N)(CO)CO)cc1`, the activation in assay [1] was 2.16%. Moreover, the Potency in assay [2] is 26.3 µM (active); in assay [3] it was 13.2 µM (active); in assay [4], 14.8 µM (active); in assay [5] it was 18.6 µM (active); in assay [6], 16.6 µM (active); in assay [7] it was 14.8 µM (active).
Take `COc1ccc([C@@H]2CNC(=O)C2)cc1OC1CCCC1`: the activation in assay [1] was 7.46%. Also, the viability in assay [2] is 118%. The Potency entry in assay [3], in assay [4], in assay [5], in assay [8] and in assay [7] was “inactive” each time.
On to `C[C@]12C=CC(=O)C=C1CC[C@@H]1[C@@H]2C(=O)C[C@@]2(C)[C@H]1CC[C@]2(O)C(=O)CO`, for which the activation in assay [1] is -20.1% and 2.21%. Moreover, the viability in assay [2] is 109%. In addition, the Potency entry in assay [3], in assay [4], in assay [5], in assay [6] and in assay [7] was “inactive” each time.

The term viability denotes a read-out of living cells in per cent, often relative to untreated cells.
